Assay outcomes as filed in PubChem BioAssay.
In the library only some 2.4% were active in any assay of this set; here they are far more common.
CHT block: human CHT choline transport inhibition. Q9GZV3. CHT-expressing cells, membrane potential dye, choline response; active compounds read low. B-score at 10 µM. 0.86% of 310,000 active. AID 488975;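 active means B-score over 3 SD under the library average, and starting fluorescence ratio not unusually high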;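 further: choline stimulus applied at its EC90 after an EC20 pre-addition; B-score computed on integrated fluorescence ratio after choline addition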
CHT PAM: human CHT allosteric activation; AID 488977; B-score at 10 µM; CHT-expressing cells, membrane potential dye, choline EC20; active compounds read high; LV-AA mutant CHT in HEK293 cells; 0.49% of 310,000 active;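 active means initial fluorescence not abnormally high and integrated response B-score, plate-corrected, over 3 SD above library mean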
ANO1 activ: activates or potentiates the mouse TMEM16A chloride channel. HEK293 TMEM16A/YFP-H148Q/I152L, iodide quench fluorescence; active compounds read low. B-score at 10 µM. Q8BHY3. 0.3% of 340,000 active;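 active means fluorescence-ratio B-score plate-corrected deviation score at least 3 library SD below zero, with starting fluorescence score within 5 deviations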;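 further: channel opened by trigger with iodide after compound preincubation; score built on the fluorescence ratio of max minus min over baseline; more negative score means more quench and so TMEM16A activation or potentiation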
ANO1 block: mouse TMEM16A channel inhibition, primary screen | Q8BHY3 | HEK293 TMEM16A/YFP iodide influx fluorescence, ionomycin | normalized B-score (activity score, 25-100; higher = stronger inhibition) at 10 µM | 1.2% of 310,000 active | AID 588511;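 active means ratio plate-corrected score three or more library SD toward inhibition, starting fluorescence score within five deviations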;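 further: score derived from kinetic fluorescence span divided by baseline fluorescence per well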
An asterisk follows results filed as active; i = inactive; . = no result shown.

SMILES	CHT block	CHT PAM	ANO1 activ	ANO1 block
O=[N+]([O-])c1cc(Br)c(Nc2ccccc2)c([N+](=O)[O-])c1	i	i	i	i
CC(=O)N1CCN(C(=O)c2cccc(S(=O)(=O)N3CCN(c4ccccc4)CC3)c2)CC1	.	.	i	.
COc1ccc(NC(=O)CSc2nnc(C)n2Cc2ccccc2)cc1	i	i	i	i
CCn1cc(C(=O)O)c(=O)c2cc(Br)ccc21	i	i	i	i
COc1ccc(/C=N/Nc2cc(N3CCCC3)nc(N3CCCC3)n2)cc1	i	i	-18.5*	i
Cc1cc(C)n(CCN(C)c2nc3nonc3nc2NC2CC2)n1	i	i	i	i
N#Cc1c(=O)c2nc(NCCCO)ncc2n2c(=O)c3ccccc3[nH]c12	i	i	i	i
Cc1noc(C)c1NC(=O)Nc1cccc2c1O[C@H](CN(C)S(=O)(=O)c1cccs1)[C@@H](C)CN([C@H](C)CO)C2=O	.	.	i	.
CC(c1ccccc1)N1C(=O)c2ccc(C(=O)Nc3ccc(Br)cc3C(=O)O)cc2C1=O (stereo not given)	i	i	i	100*
C/C=C(\C)C(=O)OC1CC(C)(C)C[C@H]2C3=CC[C@@H]4[C@@]5(C)CCC(O[C@@H]6O[C@@H](C(=O)O)[C@@H](O)C(O[C@@H]7OC[C@H](O)[C@@H](O)[C@@H]7O[C@@H]7OC(CO)C(O)[C@@H](O)[C@@H]7O)C6O[C@@H]6OC(CO)C(O)C(O)C6O)[C@@](C)(CO)[C@@H]5CC[C@]4(C)[C@]3(C)CC(O)[C@@]12CO (stereo not given in full)	.	.	-31.7*	.
O=c1c2[nH]cnc2n(-c2cccc(F)c2)c(=O)n1Cc1ccccc1	i	i	i	i
CC(=O)c1c(C)[nH]c(C(=O)CSc2ncnc3sc(-c4ccccc4)cc23)c1C	i	i	i	25*
O=C(Nc1ccccc1)Nc1ccc(Cl)c([N+](=O)[O-])c1	i	i	i	100*
CN(C(=O)COC(=O)/C=C/c1cccs1)C1CCCCC1	.	.	i	.
CN=C1S/C(=C\c2ccc(O)c(OC)c2)C(=O)N1C	i	i	i	i
Cc1cccc(COCC(Cc2ccccc2)N2CCN(C(=O)c3cccc(Cl)c3)CCC2=O)c1 (stereo not given)	i	i	i	i
Cc1ccc(-n2[nH]c(C)c(/C=N/Nc3ccc([N+](=O)[O-])cc3[N+](=O)[O-])c2=O)cc1	i	i	i	100*
CCc1ccc(NC(=O)Cn2nc(C(=O)O)c3ccccc3c2=O)cc1	i	i	i	i
O=C(NCCc1ccccc1)N1c2ccccc2Sc2ccccc21	i	i	i	100*
CCN(CC(=O)Nc1ccccc1OC)C(=O)CSCC(=O)Nc1ccc(OC)cc1	i	i	i	i
Cc1n[nH]c(C)c1N1C(=O)c2cccc3c(Br)ccc(c23)C1=O	-7.37*	i	i	i
COC(=O)c1sc(NC(=S)NC(=O)c2cccc(Br)c2)nc1C	i	i	i	i
N#Cc1ccccc1OCC(=O)N1CCN(C(=O)c2ccco2)CC1	i	i	i	i
O=C(COC(=O)c1ccc[nH]c1=O)Nc1cc(S(=O)(=O)N2CCCCCC2)ccc1Cl	.	.	i	.
O=C(CSCC(=O)N1CCCCC1)Nc1nc(-c2cccs2)cs1	i	i	i	25*
SMILES	CHT block	CHT PAM	ANO1 activ	ANO1 block
CC(C)OP(=O)(OC(C)C)C(Nc1ccc([N+](=O)[O-])cc1)c1cccc([N+](=O)[O-])c1 (stereo not given)	i	i	i	i
CCOc1ccc2c(c1)s/c(=N\S(=O)(=O)c1ccc(OC)cc1)n2C(F)F	i	i	i	25*
Oc1c(Br)cc(Br)cc1CNc1cnc2ccccc2c1	i	i	i	25*
CC(CC(=O)N1CCN(S(=O)(=O)c2ccc(Cl)cc2)CC1)n1cncn1 (stereo not given)	i	i	i	i
COc1cc2c(cc1NC(=O)CCCN1C(=O)CCC1=O)oc1ccccc12	i	i	i	i
Oc1ccccc1C1=NCCNC(C(F)(F)C(F)F)=C1	i	i	i	i
COc1cc(-n2nc(C)c3c2OC(N)=C(C#N)C3c2ccccc2)c(Cl)c(Br)c1O (stereo not given)	-10*	i	i	i
O=C(NC(=S)Nc1ccccc1O)c1ccc(-c2ccc(Cl)cc2)o1	i	i	i	i
C/C(=C\C(=O)c1ccc(Br)cc1)NCc1ccc(C)cc1	i	i	i	100*
CCCSc1nc2sc3c(c2c(=O)[nH]1)CCN(Cc1ccccc1)C3	i	i	-5.59*	i
COc1ccccc1C(=O)Nc1nnc(S(=O)(=O)N2CCC(C)CC2)s1	i	i	i	i
COC(=O)C1=C(C)N(C)C(C)=C(C(=O)OC)C1c1ccccn1	i	i	i	i
CCOc1ccc(N2CC(C(=O)NCCc3c[nH]c4ccc(C)cc34)CC2=O)cc1 (stereo not given)	i	i	i	i
Cc1cc(N2CCCCC2)nc2ccccc12	i	i	i	i
CCOC(=O)C1CCN(S(=O)(=O)c2cn(C)c(C)n2)CC1	i	i	i	i
CCN(CC)S(=O)(=O)c1cc(C)ccc1NC(=S)Nc1cccnc1	i	i	i	25*
CCN(c1ccccc1)S(=O)(=O)c1cc(C(=O)Nc2ccc(Br)cc2)ccc1F	i	i	i	25*
COC(=O)C1=C(N)Oc2cc(C)n(Cc3ccncc3)c(=O)c2C1c1cccnc1 (stereo not given)	i	i	-14.9*	i
Cc1c(C(c2cccc([N+](=O)[O-])c2O)c2c(C)n(C)n(-c3ccccc3)c2=O)c(=O)n(-c2ccccc2)n1C	i	i	i	i
O=C(Nc1nc(-c2ccco2)c(-c2ccco2)s1)C1CC(=O)N(c2ccc3c(c2)OCCO3)C1 (stereo not given)	i	i	-6.24*	i
CCOc1ccccc1NC(=S)NCCc1ccccc1	i	i	-5.24*	i
CCC(C)(C)C1CCC2(CC1)NC(CO)(CO)CO2 (stereo not given)	i	i	-4.87*	i
CCOC(=O)N1CCc2c(sc(NC(=O)c3ccc(Cl)s3)c2C(N)=O)C1	i	i	.	100*
CCOc1ccccc1NC(=O)CSc1nc2nc(-c3cccs3)cc(C(F)(F)F)c2c(=O)[nH]1	i	i	i	100*
CC1CCN(Cc2cc(=O)oc3cc4c(cc23)CCCC4)CC1	i	i	i	i
CCCC1=NN2C(=N)/C(=C\c3cc(C)n(Cc4ccccc4)c3C)C(=O)N=C2S1	i	i	i	i
COC(=O)[C@@H]1[C@@H](C#N)C2(c3ccccc3-c3ccccc32)N(c2ccc(Cl)cc2)N1C#N	i	i	i	25*
Clc1ccc(-c2noc(CSc3nnc(-c4ccncc4)n3-c3ccccc3)n2)cc1	i	i	i	100*
Cc1ccccc1NC(=O)CN(C)S(=O)(=O)c1ccc(-c2ccc(=O)[nH]n2)s1	i	i	i	i
Oc1ccccc1Nc1nc(NCc2ccccc2)c2ccccc2n1	i	i	i	100*
